Article PMC5540273 (PLoS ONE, 2017)

Assays:
Conditions in all cases: concentration: 1 μM, replicates: in singlicate; n = 1
[1] = tested on: BMX
[2] = tested on: BRAF
[3] = tested on: T1, BRK
T1 construct: gene PTK6

[4] = tested on: BRSK1
[5] = tested on: BRSK2
[6] = tested on: BTK
[7] = tested on: BUB1
[8] = tested on: CAMK1B
[9] = tested on: CAMK1D
[10] = tested on: CAMK1G
[11] = tested on: CAMK1
[12] = tested on: CAMK2A
[13] = tested on: CAMK2B
[14] = tested on: CAMK2D
[15] = tested on: CAMK2G
[16] = tested on: CAMK4
[17] = tested on: CAMKK1
[18] = tested on: CAMKK2
[19] = tested on: CASK
[20] = tested on: T2, CDC2L1
T2 construct: gene CDK11B
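Further: KINOMEscan kinase panel screen.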

## O=C(Nc1n[nH]c2nc(-c3ccc(O)cc3)ccc12)C1CC1 [SB-710363]
[1]
  %Inh: 22%
[2]
  %Inh: 0%
[3]
  %Inh: 0%
[4]
  %Inh: 26%
[5]
  %Inh: 11%
[6]
  %Inh: 0%
[7]
  %Inh: 0%
[8]
  %Inh: 0%
[9]
  %Inh: 0%
[10]
  %Inh: 4%
[11]
  %Inh: 0%
[12]
  %Inh: 19%
[13]
  %Inh: 19%
[14]
  %Inh: 5%
[15]
  %Inh: 0%
[16]
  %Inh: 0%
[17]
  %Inh: 8%
[18]
  %Inh: 17%
[19]
  %Inh: 31%
[20]
  %Inh: 0%

## COc1cccc(C(=O)Nc2cccc(Oc3ccc4nc(NC(=O)C5CC5)cn4n3)c2)c1
[1]
  %Inh: 77%
[2]
  %Inh: 96.5%
[3]
  %Inh: 21%
[4]
  %Inh: 4%
[5]
  %Inh: 0%
[6]
  %Inh: 9%
[7]
  %Inh: 0%
[8]
  %Inh: 0%
[9]
  %Inh: 17%
[10]
  %Inh: 21%
[11]
  %Inh: 16%
[12]
  %Inh: 11%
[13]
  %Inh: 18%
[14]
  %Inh: 15%
[15]
  %Inh: 0%
[16]
  %Inh: 8%
[17]
  %Inh: 6%
[18]
  %Inh: 0%
[19]
  %Inh: 3%
[20]
  %Inh: 0%

## O=C(Nc1cccc(Oc2ccc3nc(NC(=O)C4CC4)cn3n2)c1)c1ccccc1C(F)(F)F
[1]
  %Inh: 0%
[2]
  %Inh: 65%
[3]
  %Inh: 0%
[4]
  %Inh: 6%
[5]
  %Inh: 0%
[6]
  %Inh: 16%
[7]
  %Inh: 0%
[8]
  %Inh: 0%
[9]
  %Inh: 3%
[10]
  %Inh: 0%
[11]
  %Inh: 7%
[12]
  %Inh: 100%
[13]
  %Inh: 100%
[14]
  %Inh: 1%
[15]
  %Inh: 0%
[16]
  %Inh: 0%
[17]
  %Inh: 1%
[18]
  %Inh: 0%
[19]
  %Inh: 6%
[20]
  %Inh: 0%

## Cc1cccc(NC(=O)Nc2ccc(Oc3ncnc4ccn(C)c34)cc2)c1
[1]
  %Inh: 0%
[2]
  %Inh: 0%
[3]
  %Inh: 0%
[4]
  %Inh: 0%
[5]
  %Inh: 0%
[6]
  %Inh: 91.6%
[7]
  %Inh: 0%
[8]
  %Inh: 14%
[9]
  %Inh: 6%
[10]
  %Inh: 0%
[11]
  %Inh: 0%
[12]
  %Inh: 0%
[13]
  %Inh: 0%
[14]
  %Inh: 0%
[15]
  %Inh: 0%
[16]
  %Inh: 0%
[17]
  %Inh: 0%
[18]
  %Inh: 0%
[19]
  %Inh: 0%
[20]
  %Inh: 0%

## COc1ccc(CNC(=O)NC2CCN(c3ccnc(Nc4ccc(F)cc4)n3)CC2)cc1 [GSK1379788]
[1]
  %Inh: 3%
[2]
  %Inh: 0%
[3]
  %Inh: 0%
[4]
  %Inh: 0%
[5]
  %Inh: 0%
[6]
  %Inh: 0%
[7]
  %Inh: 56%
[8]
  %Inh: 7%
[9]
  %Inh: 15%
[10]
  %Inh: 0%
[11]
  %Inh: 10%
[12]
  %Inh: 0%
[13]
  %Inh: 0%
[14]
  %Inh: 8%
[15]
  %Inh: 16%
[16]
  %Inh: 0%
[17]
  %Inh: 2%
[18]
  %Inh: 16%
[19]
  %Inh: 0%
[20]
  %Inh: 0%

## CC(=O)Nc1nc2cnc(Nc3cc(NC(=O)c4cccc(C5(C#N)CC5)c4Cl)ccc3C)nc2s1
[1]
  %Inh: 1%
[2]
  %Inh: 99.4%
[3]
  %Inh: 30%
[4]
  %Inh: 10%
[5]
  %Inh: 0%
[6]
  %Inh: 0%
[7]
  %Inh: 0%
[8]
  %Inh: 0%
[9]
  %Inh: 30%
[10]
  %Inh: 0%
[11]
  %Inh: 35%
[12]
  %Inh: 13%
[13]
  %Inh: 0%
[14]
  %Inh: 0%
[15]
  %Inh: 10%
[16]
  %Inh: 0%
[17]
  %Inh: 14%
[18]
  %Inh: 12%
[19]
  %Inh: 0%
[20]
  %Inh: 43%

## Nc1n[nH]c2cnc(-c3ccccc3)cc12 [SB-642124]
[1]
  %Inh: 5%
[2]
  %Inh: 7%
[3]
  %Inh: 19%
[4]
  %Inh: 13%
[5]
  %Inh: 7%
[6]
  %Inh: 0%
[7]
  %Inh: 44%
[8]
  %Inh: 8%
[9]
  %Inh: 0%
[10]
  %Inh: 10%
[11]
  %Inh: 5%
[12]
  %Inh: 0%
[13]
  %Inh: 13%
[14]
  %Inh: 17%
[15]
  %Inh: 22%
[16]
  %Inh: 0%
[17]
  %Inh: 1%
[18]
  %Inh: 0%
[19]
  %Inh: 26%
[20]
  %Inh: 0%

## NCCCC(NC(=O)c1cc(Br)c(-c2ccnc3[nH]ccc23)s1)c1ccccc1.O=C(O)C(F)(F)F.O=C(O)C(F)(F)F (centres unmarked) [GSK1287544]
[1]
  %Inh: 7%
[2]
  %Inh: 0%
[3]
  %Inh: 3%
[4]
  %Inh: 28%
[5]
  %Inh: 0%
[6]
  %Inh: 0%
[7]
  %Inh: 21%
[8]
  %Inh: 10%
[9]
  %Inh: 18%
[10]
  %Inh: 0%
[11]
  %Inh: 13%
[12]
  %Inh: 0%
[13]
  %Inh: 0%
[14]
  %Inh: 0%
[15]
  %Inh: 10%
[16]
  %Inh: 0%
[17]
  %Inh: 30%
[18]
  %Inh: 8%
[19]
  %Inh: 0%
[20]
  %Inh: 0%

## C[C@@H]1CC[C@@H](C(=O)Nc2ccccc2)CN1c1cc(-c2ccc3c(N)n[nH]c3c2)nc(N)n1 [GSK2286062]
[1]
  %Inh: 24%
[2]
  %Inh: 0%
[3]
  %Inh: 3%
[4]
  %Inh: 0%
[5]
  %Inh: 0%
[6]
  %Inh: 0%
[7]
  %Inh: 16%
[8]
  %Inh: 0%
[9]
  %Inh: 23%
[10]
  %Inh: 6%
[11]
  %Inh: 28%
[12]
  %Inh: 0%
[13]
  %Inh: 0%
[14]
  %Inh: 17%
[15]
  %Inh: 18%
[16]
  %Inh: 0%
[17]
  %Inh: 0%
[18]
  %Inh: 7%
[19]
  %Inh: 5%
[20]
  %Inh: 7%

## Oc1cc(Nc2ccnc3cc(I)ccc23)ccc1F [GW552771]
[1]
  %Inh: 15%
[2]
  %Inh: 79%
[3]
  %Inh: 28%
[4]
  %Inh: 11%
[5]
  %Inh: 0%
[6]
  %Inh: 7%
[7]
  %Inh: 57%
[8]
  %Inh: 37%
[9]
  %Inh: 8%
[10]
  %Inh: 0%
[11]
  %Inh: 19%
[12]
  %Inh: 0%
[13]
  %Inh: 0%
[14]
  %Inh: 0%
[15]
  %Inh: 0%
[16]
  %Inh: 0%
[17]
  %Inh: 8%
[18]
  %Inh: 0%
[19]
  %Inh: 18%
[20]
  %Inh: 0%
